# Sm TGR inh – S. mansoni TGR enzyme inhibition; purified TGR, DTNB reduction, TNB absorbance 405 nm; Potency, µM (top dose mostly 114 µM), for inactives: at the highest dose activity change, negative = inhibition, most hits filed as inhibitors; 360,000 compounds, 3% hits; AID 485364; further: on the % scale 0 is the no-effect control and ±100 the full control effect; nearly all actives have a fitted effect of over 60% in size
#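 Kinetic colorimetric format: TGR-catalysed, NADPH-driven DTNB reduction monitored via TNB absorbance. Enzyme dispensed at 20 nM; compound exposure 15 min at room temperature before reaction start.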
# Pf growth 96h – P. falciparum growth inhibition at 96 hour, primary screen for plastid delayed-death inhibitors | P. falciparum luciferase reporter growth, 96 h | Potency, µM (titrated, usually from 28.7 µM), for the others: at the highest dose activity change, negative = inhibition, most hits filed as inhibitors | 320,000 compounds, 6.9% hits | AID 504834; further: on the % scale 0 is the no-effect control and ±100 the full control effect
#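 Two-generation exposure (96 h) targets delayed-death phenotype. Reporter parasites carrying integrated firefly luciferase, in red cells at 2% hematocrit and 0.05% parasitemia final, kept at 37 C, 5% CO2; luminescence loss indicates inhibition.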
# Pf growth 48h – inhibits P. falciparum growth in the first generation, 48 h; AID 504832; 310,000 compounds, 5.9% hits; P. falciparum luciferase growth in erythrocytes, 48 h; Potency, µM (series often up to 28.7 µM), for inactives: top-dose activity change, negative = inhibition, most hits filed as inhibitors; further: on the % scale 0 is the no-effect control and ±100 the full control effect
#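 Erythrocytes infected with P. falciparum carrying an integrated firefly luciferase reporter (2% hematocrit, 0.1% parasitemia final) were exposed to compounds in RPMI 1640 with 0.5% Albumax at 37 C, 5% CO2. Growth inhibition was scored as reduced luminescence.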
# NS1 inh – influenza NS1 inhibition; Potency, µM (top dose mostly 46.1 µM), for inactives: at the top dose activity, positive = more growth; 270,000 compounds, 0.4% hits; AID 2326; calls by dose curve; further: actives are rising curves; nearly all actives have a fitted effect of over 50% in size
#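 OD600 was taken as the measure of yeast growth restored by compound in an NS1-expressing S. cerevisiae strain. Cells had been washed out of glucose medium and diluted 1:100 into galactose -URA medium, pH 6.0.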
# AMA1 RON2 block – AMA1-RON2 (P. falciparum) interaction inhibition. AlphaScreen AMA1-biotinylated RON2 peptide binding. Potency, µM (series often up to 58.2 µM), for the others: top-dose activity change, negative = inhibition, most hits filed as inhibitors. AID 720542. 360,000 compounds, 0.2% hits;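 further: 0% = vehicle wells and -100% = peptide control; nearly all actives have a fitted effect of over 45% in size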
#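 AMA1 (3D7) with his tag at 25 nM final met compounds first, then biotinylated RON2 peptide at 25 nM; detection used donor plus acceptor beads, 10 µg/mL apiece, read by AlphaScreen after 30 min at room temperature.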
# The depositor's hits bear a star; ? = inconclusive; / = no result given; [ ] = another dose, or the depositor's remark. Hits are enriched below; roughly 11% of the tested compounds scored in any of these assays. Unless noted, the call rests on the fitted dose curve; in most records, active means well fitted curve in the direction sought with a large enough effect; inconclusive means small, poorly fitted or top-dose-only effect, or another doubt; inactive means no such curve, though single readings can be large; an effect the other way counts as inactive or inconclusive. Potency means the concentration at half of the fitted maximal effect.
SMILES,Sm TGR inh,Pf growth 96h,Pf growth 48h,NS1 inh,AMA1 RON2 block
Cc1ccc(OCc2nnc(N)s2)cc1C,4.6%,42.1%,44.7%,0.9%,-11.2%
CCN1CCN(c2ccc([N+](=O)[O-])c(Sc3nc4ccccc4[nH]3)c2)CC1,0.2%,2.62µM*,?,0.5%,0.0%
COc1ccccc1OCCCN1C(=O)C(=O)c2cccc(C)c21,3.16µM*,20.8%,?,-10.0%,-1.1%
CCC(Oc1ccccc1)C(=O)Nc1ccccc1OCc1cc(=O)n2ccccc2n1 (stereo unspecified),4.0%,/,/,/,/
CC(=O)Nc1ccc(SCC(=O)Nc2ccc(Cl)cn2)cc1,-4.3%,34.4%,16.8%,/,0.0%
O=C(CCCN1C(=O)/C(=C/c2cccs2)SC1=S)NNC(=O)c1ccncc1,-0.8%,-2.0%,-26.3%,/,94.2%
CC(C)(C)C(=O)NC(c1ccccc1)c1c(O)ccc2ccccc12 (stereo unspecified),-19.4%,?,4.65µM*,7.0%,-3.0%
O=C(CCC1CCCCC1)NC1=NCCS1,6.9%,10.4µM*,71.2%,-16.3%,-14.0%
N#CC1=C2SCCN2C(=O)C(C#N)C12CCCCC2 (stereo unspecified),-3.6%,2.08µM*,-7.8%,-14.6%,-7.2%
COC(=O)/C(=C/c1ccco1)NC(=O)c1ccc(Br)o1,22.4µM*,3.4%[5.75 µM],24.6%[5.75 µM],/,7.8%
Cc1cccc(N2C(=O)CC(N3CCC(c4nc5ccccc5[nH]4)CC3)C2=O)c1 (stereo unspecified),35.5µM*,20.4%,/,-93.9%,18.6%
C#CCOCCOCCOCCNc1nc(N2CCN(C(=O)CCCCCCCCCCNC(=O)[C@H](CCCCN)n3cc(CCO)nn3)CC2)nc(N2CCN(C(=O)CCCCCCCCCCNC(=O)[C@H](CCCCN)n3cc(C[C@@H](C)CC)nn3)CC2)n1,50.1µM*,?,7.38µM*,/,?
CC(C)(C)N1[C@@H](CC(=O)O)c2cc(C(F)(F)F)ccc2S1(=O)=O,/,/,/,/,1.3%
CCn1c(SCc2ccc(C(=O)OC)o2)nc2sc3c(c2c1=O)CCCC3,10.7%,1.04µM*,-15.5%,10.4%,-8.9%
O=C(O)c1cc(=O)[nH]c2c(Cl)cccc12,1.5%,?,18.8%,6.5%,-4.2%
OC(c1cccc(Cl)c1)c1nc(-c2ccc(F)c(Cl)c2)cs1 (stereo unspecified),/,/,/,/,15.3%
COC(=O)[C@@]1(Cc2ccc(F)cc2)[C@H]2c3cc(C(=O)N4CCCC4)n(C)c3C[C@H]2CN1C(=O)c1ccccc1,/,/,/,/,-23.9%
COc1cc(C(Nc2ccccn2)c2c(NC(=O)c3ccco3)sc(C)c2C)cc(OC)c1OC (stereo unspecified),-31.1%,8.28µM*,5.22µM*,-15.3%,-26.9%
CC(=O)Nc1cccc(-c2ccnc3c2CC(C)(C(=O)Nc2ccc4c(c2)OCO4)O3)c1 (stereo unspecified),/,/,/,/,-0.6%
CC1CCCN(C(=O)CCCNC(=O)c2ccc(Cl)cc2)C1 (stereo unspecified),/,/,/,/,10.0%
CC(=O)C12OC(C)(C)OC1CC1C3CCC4=CC(=O)C=CC4(C)C3(F)C(O)CC12C (stereo unspecified),/,/,/,/,3.5%
CCN1CCN(C(c2cccc(OC)c2OC)c2nnnn2Cc2ccco2)CC1 (stereo unspecified),0.0%[57.1 µM],16.2%,20.6%,4.1%,8.4%
CN(C)S(=O)(=O)c1ccc(C(=O)Nc2nc(-c3cccs3)cs2)cc1,-6.7%,?,/,-36.4%,-9.2%
COc1cc2cc(C(C)(C)O)oc(=O)c2cc1OC,-4.7%,33.4%,26.6%,/,-4.1%
CCOc1ccc(NC(=O)CN(C)C(=O)CSCc2cccc(C)c2)cc1OCC,1.8%,14.7µM*,?,/,-0.7%
SMILES,Sm TGR inh,Pf growth 96h,Pf growth 48h,NS1 inh,AMA1 RON2 block
NC(=S)N/N=C/c1c(O)c(Br)cc2oc3c(c12)CCCC3,-2.6%,?,3.29µM*,3.5%,22.9%
COc1cc(-c2ccc3c(=O)c4ccccc4n(C)c3c2)cc(OC)c1OC,-16.9%,4.65µM*,?,-59.1%,48.1%
Cc1nc(SCC(=O)NC(=O)NCCC(C)C)c2c(-c3cccs3)csc2n1,7.1%,?,11.7µM*,-1.5%,-3.1%
CCOc1cccc(-c2cc(C(=O)Nc3ccon3)c3ccccc3n2)c1,-4.5%,-18.1%,2.08µM*,0.5%,-3.7%
Cc1ccc2cc(C(c3nnnn3Cc3ccccc3)N3CCN(c4ccccc4)CC3)c(=O)[nH]c2c1 (stereo unspecified),22.4µM*,7.9%,5.86µM*,4.9%,-24.3%
Cc1ccc(C)c(NC(=O)CCS(=O)(=O)c2cccc3nsnc23)c1,-5.0%,/,/,/,/
CCOC(=O)c1ccc(NC(=O)Nc2ncc(Cl)cc2Cl)cc1,39.8µM*,9.5%,3.5%,-5.7%,/
CC(C)(C)C(=O)Nc1ccc(-c2cn3ccsc3n2)cc1,9.2%,30.0%,43.8%,-59.0%,-16.0%
CC1(C(=O)Nc2ccc3c(c2)OCCO3)CSCC(=O)N1CCCn1ccnc1 (stereo unspecified),/,/,/,/,-8.7%
CCn1cc(C(=O)O)c(=O)c2cc(F)c(N3CCN(C(=O)Nc4ccccc4)CC3)cc21,-1.1%,4.7%,0.465µM*,-36.6%,-4.4%
CC(C)C(c1nnnn1C1CCCCC1)N1CCc2ccccc21 (stereo unspecified),-12.9%,/,11.7µM*,7.9%,-3.7%
CC(NC(=S)Nc1ccccc1Cl)C(c1cccs1)N1CCCC1 (stereo unspecified),-2.8%,11.7µM*,?,-13.2%,5.6%
O=C(CSc1nc2ccc(F)cc2c(=O)n1-c1ccccc1)Nc1ccc2c(c1)CCC2,/,/,/,/,36.5%
O=C(O)c1cc(N=Nc2ccc([N+](=O)[O-])cc2)ccc1O,/,/,/,-4.1%,/
Cc1ccc(-c2nnc(CSc3nnc(COc4cccc5ccccc45)n3-c3ccccc3)o2)cc1,8.2%,13.1µM*,/,?,-0.8%
COCCNC(=S)N(Cc1cc2cc(C)ccc2n2nnnc12)C1CCCC1,-0.4%,-13.0%,-29.0%,/,-16.0%
CCCC[n+]1ccn(C2=C([O-])c3ccccc3C(=O)/C2=N\S(=O)(=O)c2ccc(Cl)cc2)c1,-25.1%,3.7µM*,?,-3.5%,-2.7%
COCC(=O)N1CCC(Oc2ccc(C(=O)NCc3cc(C(C)C)no3)cc2)CC1,0.8%,?,3.0%,-16.0%,-9.8%
Cc1ccc(NC(=O)Cn2nnc(C(=O)NCc3ccco3)c2N)cc1,-10.8%,0.0%,/,5.2%,0.0%
C#CCOCCOCCOCCNc1nc(N2CCN(C(=O)[C@H](CCC(=O)O)n3cc(C(N)[C@H](C)CC)nn3)CC2)nc(N2CCN(C(=O)[C@H](Cc3ccc(O)cc3)n3cc(C(N)[C@H](C)CC)nn3)CC2)n1 (stereo partly specified),50.1µM*,7.1%,0.0%,6.4%,13.4%
